We go through 34 compounds from PubChem BioAssay AID489037 (National Center for Advancing Translational Sciences (NCATS), 2010).

The target in this test is Nuclear receptor ROR-gamma (Mus musculus) (UniProt P51450). Description: Secondary confirmation assay for inhibitors of ROR gamma transcriptional activity. A digest of the protocol:
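Luminescence read after 20 hr at ambient temperature, following 1 hr compound exposure and copper sulfate induction (700 uM final), in stably transfected Schneider cells carrying Gal4-ROR gamma fusion and UAS-driven firefly luciferase.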

The structures appear in SMILES notation. Where “and” joins values, the source holds several entries; their conditions need not be identical. Identical values can stand only once. Records with an inconclusive call do not appear. A structure can be active in one record and inactive in another. Calls of active or inactive are those of the source. The call rests on the fitted dose curve; in most records, active means well fitted inhibition curve with a large enough effect; inconclusive means small, poorly fitted or top-dose-only effect, or effect the other way; inactive means no such curve, though single readings can be large or run the other way.

Sequence of Nuclear receptor ROR-gamma (Mus musculus) (P51450 whole entry, looked up, the tested form may be a part): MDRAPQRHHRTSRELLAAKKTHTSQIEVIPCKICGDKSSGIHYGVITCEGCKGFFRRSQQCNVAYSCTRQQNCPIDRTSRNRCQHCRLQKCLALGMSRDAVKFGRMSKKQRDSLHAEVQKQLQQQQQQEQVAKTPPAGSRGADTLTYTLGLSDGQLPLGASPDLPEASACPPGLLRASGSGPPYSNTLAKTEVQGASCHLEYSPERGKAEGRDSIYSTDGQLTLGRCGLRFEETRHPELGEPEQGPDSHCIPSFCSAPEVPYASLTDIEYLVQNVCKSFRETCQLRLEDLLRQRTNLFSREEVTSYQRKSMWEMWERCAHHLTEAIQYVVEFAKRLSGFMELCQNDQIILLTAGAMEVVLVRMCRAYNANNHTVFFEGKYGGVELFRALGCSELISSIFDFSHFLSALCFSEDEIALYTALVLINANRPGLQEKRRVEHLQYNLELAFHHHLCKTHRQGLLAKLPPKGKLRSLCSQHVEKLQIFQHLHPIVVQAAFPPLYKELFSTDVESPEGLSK

As for `COc1cc(O)c(C(CC(=O)N2CCCC(C)C2)c2ccc(-c3ccccc3)cc2)c(OC)c1` (centres undefined), the Potency result is “inactive”.

`COc1cc(OC)c(C(CC(=O)N2CC(C)CC(C)C2)c2ccc3c(c2)OCO3)c(OCC#N)c1` (centres undefined): the Potency is 7.24 µM (active).

Consider `COc1ccc(C)c(O)c1C(CC(=O)N1CCCC(C)C1)c1ccc2c(c1)OCO2` (centres undefined), for which the Potency is 40.7 µM (active).

As to `COc1cc(O)c(C(CC(=O)N2CCCC(COc3ccc(F)cc3)C2)c2ccc3c(c2)OCO3)c(OC)c1` (centres undefined), the Potency result was “inactive”.

Take `COc1cc(O)c(C(CC(=O)N2CCC[C@@H](C)C2)c2ccc3c(c2)OCO3)c(OC)c1` (some centres undefined): the Potency was 5.12 µM (active) and 22.9 µM (active) and inactive.

`CC(C)(C)c1ccc(S(=O)(=O)Nc2ccc(C(O)(C(F)(F)F)C(F)(F)F)cc2)cc1`: the Potency is 20.4 µM (active).

Consider `COc1cc(O)c(C(CC(=O)N2CCCC(C)C2)c2ccccc2)c(OC)c1` (centres undefined), for which the Potency is 7.24 µM (active).

`COc1cc(O)c(C(CC(=O)N2CCCC(CO)C2)c2ccc3c(c2)OCO3)c(OC)c1` (centres undefined): the Potency entry is “inactive”.

`COc1cc(O)c(C(CC(=O)N2CCCC(C)C2)c2ccc(C(C)C)cc2)c(OC)c1` (centres undefined): the Potency was 14.4 µM (active).

As to `O=S(=O)(c1ccc(NC(=S)N/N=C/c2ccc(Oc3ccccc3)cc2)cc1)N1CCOCC1`, the Potency is 1.15 µM (active).

For the compound `C#CCOc1cc(OC)cc(OC)c1C(CC(=O)N1CCCC(C)C1)c1ccc2c(c1)OCO2` (centres undefined), the Potency was 9.11 µM (active).

On to `COc1cc(O)c(C(CC(=O)N2CC(C)NC(C)C2)c2ccc3c(c2)OCO3)c(OC)c1` (centres undefined), for which the Potency entry was “inactive”.

In the case of `COCOc1cc(OC)cc(OC)c1C(CC(=O)N1CC(C)CC(C)C1)c1ccc2c(c1)OCO2` (centres undefined), the Potency was 4.07 µM (active).

As for `COc1ccc2nc(NNC(=O)COc3ccccc3)sc2c1`, the Potency was 4.57 µM (active).

As to `CC(C)(C)c1ccc(-c2noc(CCC(=O)Nc3cccnc3)n2)cc1`, the Potency is 0.257 µM (active).

Turning to `COc1cc(OC)c(C(CC(=O)N2CC(C)CC(C)C2)c2ccc3c(c2)OCO3)c(OC)c1` (centres undefined), the Potency is 4.57 µM (active).

Consider `COc1cc(O)c(C(CC(=O)N2CCC(c3ccccc3)CC2)c2ccc3c(c2)OCO3)c(OC)c1` (centres undefined), for which the Potency entry was “inactive”.

Turning to `COc1ccc(C(CC(=O)N2CCCC(C)C2)c2c(O)cc(OC)cc2OC)cc1` (centres undefined), the Potency is 2.29 µM (active).

`CCC1(CC)CCN(C(=O)CC(c2ccc3c(c2)OCO3)c2c(O)cc(OC)cc2OC)C1` (centres undefined): the Potency was 22.9 µM (active).

On to `COc1cc(O)c(C(CC(=O)N(Cc2ccccc2)Cc2ccccc2)c2ccc3c(c2)OCO3)c(OC)c1` (centres undefined), for which the Potency result was “inactive”.

For `CCn1cc(C(=O)O)c(=O)c2cnc(N3CCN(C(=S)NC(=O)c4ccccc4)CC3)nc21`, the Potency was 11.5 µM (active).

Regarding `COc1cc(O)c(C(CC(=O)N2CCOCC2)c2ccc3c(c2)OCO3)c(OC)c1` (centres undefined), the Potency result was “inactive”.

`O=C(CCCOc1ccccc1)Nc1nc2ccccc2[nH]1`: the Potency was 7.24 µM (active).

Turning to `COc1cc(OC)c(C(CC(=O)N2CCCC(C)C2)c2ccc3c(c2)OCO3)c(OCc2ccccc2)c1` (centres undefined), the Potency was 6.45 µM (active).

Take `COc1cc(O)c(C(CC(=O)N2CCCC(C)C2)c2ccc(C)cc2)c(OC)c1` (centres undefined): the Potency is 10.2 µM (active).

On to `COc1cc(O)c(C(CC(=O)N2CCCC(C)C2)c2cccc3ccccc23)c(OC)c1` (centres undefined), for which the Potency entry was “inactive”.

Turning to `CCOc1ncccc1C(=O)OCC(=O)Nc1ccc(-c2nc3ccc(C)cc3s2)cc1`, the Potency was 0.407 µM (active).

As for `COc1cc(O)c(C(CC(=O)N2CC(C)CC(C)C2)c2ccc(N(C)C)cc2)c(OC)c1` (centres undefined), the Potency was 2.88 µM (active).

On to `COc1cc(O)c(C(CC(=O)NCc2ccccc2)c2ccc3c(c2)OCO3)c(OC)c1` (centres undefined), for which the Potency entry was “inactive”.

On to `COc1cc(OC)c(C(CC(=O)N2CC(C)CC(C)C2)c2ccc3c(c2)OCO3)c(OCC(N)=O)c1` (centres undefined), for which the Potency is 11.5 µM (active).

As for `CC1CCCN(C(=O)CC(c2ccccc2)c2ccccc2O)C1` (centres undefined), the Potency result is “inactive”.

Consider `COc1cc(O)c(C(CC(=O)N2CCC[C@H](C)C2)c2ccc3c(c2)OCO3)c(OC)c1` (some centres undefined), for which the Potency was 9.11 µM (active) and 3.23 µM (active) and inactive.

Take `CCOC(=O)c1sc(NC(=O)c2cc3c(s2)CCC(C)C3)nc1C` (centres undefined): the Potency is 0.144 µM (active).

On to `COc1cc(C)nc(-n2nc(C)cc2OC)n1`, for which the Potency was 3.23 µM (active).
